# Source: PubChem BioAssay (NCATS)
# Inconclusive results are not listed. A call without a number means that no potency is given here. Unmarked numbers belong to inactive results. The source made the active and inactive calls. Calls follow the shape of the dose curve; as a rule, active = well fitted inhibition curve with a large enough effect; inconclusive = small, poorly fitted or top-dose-only effect; inactive = no such curve, though single readings can be large or run the other way.
# How the values were obtained:
# [1] = test system: Zika virus NS2B-NS3 protease (unlinked complex); assay: Primary screen GU Rhodamine qHTS for Zika virus inhibitors: Unlinked NS2B-NS3 protease assay (AID 1347159); also: nearly all actives have a fitted effect of over 60% in size
# Procedure, shortened: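 Buffer 10 mM Tris-HCl pH 8.0, 0.01% Tween 20. Unlinked protease 25 nM; compound preincubation 15 min, RT, protected from light. Substrate Rhod110, 1.5 microM; ~15% conversion in 15 min.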
# [2] = test system: Zika virus NS2B-NS3 protease (linked construct); assay: Primary screen NINDS Rhodamine qHTS for Zika virus inhibitors (AID 1347160); also: nearly all actives have a fitted effect of over 55% in size
# Procedure, shortened: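 Aprotinin served as in-plate control. Conditions: 25 nM linked NS2B-NS3, pH 8.0 Tris buffer, titrated compounds, 15 min preincubation and 15 min reaction with 1.5 microM Rhod110 substrate at room temperature.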
# Potency is read from the fitted curve at half-maximal effect.
compound,measurement,setting,value
C=CC(=O)Nc1cccc(Oc2nc(Nc3ccc(N4CCN(C)CC4)cc3)ncc2Cl)c1,Potency,[1],inactive
same,Potency,[2],inactive
C[C@]1(CO)CN(c2cc(C(=O)Nc3ccc4c(c3)-c3c(c(C(N)=O)nn3-c3ccc(F)cc3)CC4)c(Cl)cn2)C[C@@]1(C)CO,Potency,[1],inactive
same,Potency,[2],inactive
CCn1nnc2c(N3CCOCC3)nc(-c3ccc(NC(=O)Nc4ccc(C(=O)N5CCN(C)CC5)cc4)cc3)nc21,Potency,[1],inactive
same,Potency,[2],inactive
CCNC(=O)Nc1ccc2ncc(Nc3ccc(C)cc3)nc2n1,Potency,[1],25.1 µM (active)
same,Potency,[2],35.5 µM (active)
COc1cc2c(Oc3ccc(NC(=O)C4(C(=O)Nc5ccc(F)cc5)CC4)cc3F)ccnc2cc1OCCCN1CCOCC1,Potency,[1],inactive
same,Potency,[2],inactive
Cn1cc(-c2[nH]c3cc(NC(=O)[C@H](N)C4CCCCC4)cc4c3c2C=NNC4=O)cn1,Potency,[1],inactive
same,Potency,[2],inactive
COc1ccc(F)c(F)c1C(=O)c1cnc(NC2CCN(S(C)(=O)=O)CC2)nc1N,Potency,[1],inactive
same,Potency,[2],inactive
CC1COC2(CCN(c3nc(=O)c4cc(C(F)(F)F)cc([N+](=O)[O-])c4s3)CC2)O1 (stereo not drawn),Potency,[1],inactive
same,Potency,[2],inactive
CNC(=O)c1ccccc1Nc1nc(Nc2ccc(N3CCOCC3)cc2OC)ncc1Cl,Potency,[1],inactive
same,Potency,[2],inactive
Cc1nc(N)ncc1-c1nc(N2CCOCC2)c2sc(C(C)(C)O)cc2n1,Potency,[1],inactive
same,Potency,[2],inactive
Cc1c(NC(=O)OC[C@@H]2COCCN2)cn2ncnc(Nc3ccc4c(cnn4Cc4cccc(F)c4)c3)c12,Potency,[1],inactive
same,Potency,[2],inactive
Cc1[nH]nc2ccc(-c3cncc(OC[C@@H](N)Cc4ccccc4)c3)cc12,Potency,[1],inactive
same,Potency,[2],inactive
C=CC(=O)Nc1cccc(Oc2nc(Nc3ccc(N4CCN(C)CC4)cc3OC)ncc2Cl)c1,Potency,[1],inactive
same,Potency,[2],inactive
Cn1c(CNc2ccc(C(=N)N)cc2)nc2cc(C(=O)N(CCC(=O)O)c3ccccn3)ccc21,Potency,[1],inactive
same,Potency,[2],inactive
CCc1cc2c(cc1N1CCC(N3CCOCC3)CC1)C(C)(C)c1[nH]c3cc(C#N)ccc3c1C2=O,Potency,[1],inactive
same,Potency,[2],inactive
C1Cc2[nH]nc(-c3nn[nH]n3)c2C1,Potency,[1],inactive
same,Potency,[2],inactive
C[C@@H](Oc1cc(-c2cnn(C3CCNCC3)c2)cnc1N)c1c(Cl)ccc(F)c1Cl,Potency,[1],inactive
same,Potency,[2],inactive
Cc1coc2c1C(=O)C(=O)c1c-2ccc2c1CCCC2(C)C,Potency,[1],22.4 µM (active)
same,Potency,[2],14.1 µM (active)
COCCOc1ccc2c(c1)ncn2-c1ccc2cccc(N3CCC(N)CC3)c2n1,Potency,[1],inactive
same,Potency,[2],inactive
O=C(Nc1ncc(-c2cc(C(F)F)nn2-c2c(Cl)cccc2Cl)s1)C1CC1,Potency,[1],inactive
same,Potency,[2],inactive
O=C(Nc1cn[nH]c1-c1nc2ccc(CN3CCOCC3)cc2[nH]1)NC1CC1,Potency,[1],inactive
same,Potency,[2],inactive
CC(C)CC(=O)Nc1n[nH]c2c1CN(C(=O)C1CCN(C)CC1)C2(C)C,Potency,[1],inactive
same,Potency,[2],inactive
Cc1cc(Nc2cc(N3CCN(C)CC3)nc(Sc3ccc(NC(=O)C4CC4)cc3)n2)n[nH]1,Potency,[1],inactive
same,Potency,[2],inactive
CNC(=O)CN1CCC(Oc2cc3c(Nc4cccc(Cl)c4F)ncnc3cc2OC)CC1,Potency,[1],inactive
same,Potency,[2],inactive
NC(=O)c1cccc2cn(-c3ccc([C@@H]4CCCNC4)cc3)nc12,Potency,[1],inactive
same,Potency,[2],inactive
Cc1ccc2nc(NC(=O)CSc3nc4c(c(=O)n3-c3ccccc3)SCC4)sc2c1,Potency,[1],inactive
same,Potency,[2],inactive
COc1c(OCCCN2CCOCC2)ccc2c3n(c(=NC(=O)c4cnc(N)nc4)nc12)CCN3,"activity change, negative = inhibition",[1],19.8% [at 19.1 µM]
same,outcome,[2],inactive [at 10.7 µM]
CN1CCN(Cc2ccc(NC(=O)Nc3ccc(Oc4cc(NC(=O)C5CC5)ncn4)cc3)cc2C(F)(F)F)CC1,Potency,[1],inactive
same,Potency,[2],inactive
CC(=O)c1c(C)c2cnc(Nc3ccc(N4CCNCC4)cn3)nc2n(C2CCCC2)c1=O,"activity change, negative = inhibition",[1],5.34% [at 11.5 µM]
same,"activity change, negative = inhibition",[2],8.21% [at 4.91 µM]
C=CCn1c(=O)c2cnc(Nc3ccc(N4CCN(C)CC4)cc3)nc2n1-c1cccc(C(C)(C)O)n1,Potency,[1],inactive
same,Potency,[2],inactive
Cc1cn2cc(C(=O)N(C)CCO)cc(N[C@@H]3CCOc4cccc(C)c43)c2n1,Potency,[1],inactive
same,Potency,[2],inactive
CCN(CC)CCNC(=O)c1ccc2nc(-c3ccccc3)c(-c3ccc(CN4CCC(n5c(=O)[nH]c6ccccc65)CC4)cc3)nc2c1,Potency,[1],inactive
same,Potency,[2],inactive
COc1cc2c(Nc3ccc(NC(=O)c4ccccc4)cc3)ncnc2cc1OCCCN1CCOCC1,Potency,[1],inactive
same,Potency,[2],inactive
COc1cc2c(Oc3ccc4[nH]c(C)cc4c3F)ncnc2cc1OCCCN1CCCC1,Potency,[1],inactive
same,Potency,[2],inactive
